# Assay results as given in PubChem BioAssay (NCI).
# About 83,000 compounds went through this panel and 20% of them were active in at least one assay; those are over-represented in the sample as a whole.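 The endpoint reported here, percent growth, reads 100 for growth as untreated, 0 for no net growth and -100 for all cells dead.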 Calls of active or inactive are those of the source. Rule for the calls: active = growth percent below 10; inactive = the rest.
# System: HOP-62 NSCLC
# Assay: NCI-60 one-dose screen, 48 h (100 = growth as untreated, 0 = no growth, -100 = all killed)
# Details: 10 µM unless noted
row,Compound,growth
1,Nc1c(C(=O)Nc2c(Cl)cccc2Cl)sc2nc3c(cc12)CCCC3,50.1% (inactive)
2,COc1cc2ncnc(Nc3ccc(OCc4cccc(F)c4)c(Cl)c3)c2cc1NC(=O)C1CCCC1,78.9% (inactive)
3,O=C(N/N=C/c1ccccc1SSc1ccccc1/C=N/NC(=O)c1ccccc1)c1ccccc1,20.2% (inactive)
4,C[C@@H]1CCCCCCCCC[C@H](O)C(=O)C[C@@H](SC[C@@H](O)C(=O)O)C(=O)O1,97.5% (inactive)
5,C=C(C)[C@@H]1CC[C@]2(C)[C@H](CC=C3[C@@H]4CC(C)(C)CC[C@]4(C(=O)OC)CC[C@]32C)[C@@]1(C)CC/C(N)=N/O,79.3% (inactive)
6,C=C(C)[C@@H]1CC[C@]2(C)[C@H](CC=C3[C@@H]4CC(C)(C)CC[C@]4(C=O)CC[C@]32C)[C@@]1(C)CCCN,88.9% (inactive)
7,Cc1ccc(/C=C(\C#N)c2cc3ccccc3n2C)cc1,47.1% (inactive)
8,N=C(N)c1ccc(S(N)(=O)=O)cc1,87.1% (inactive)
9,COc1ccc(-c2cc(=O)oc3ccc(Cl)cc23)cc1F,20.8% (inactive)
10,CCSc1sc(-c2ccc(C)cc2)nc1[P+](c1ccccc1)(c1ccccc1)c1ccccc1,-10.3% (active)
11,COC(=O)[C@]12CC[C@@H](C)[C@H](C)[C@@H]1C1=CC(=O)[C@@H]3[C@@]4(C)C[C@@H](O)[C@H](O)[C@@]5(C)COC(=C45)C[C@@]3(C)[C@]1(C)CC2,50.8% (inactive)
12,O=S(=O)(NCCNc1cc(-c2cn(-c3ccccc3)nc2-c2cccc(O)c2)ccn1)c1ccc(Br)cc1,40.4% (inactive)
